Source: PubChem BioAssay
Activity calls are given as the source filed them.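 The calls were made as follows: active = viability loss from added drug above about 55%, and viability with drug at most 40%, in both replicates (limit read from the data, passing the limit was not always enough); inconclusive = both conditions met in only one replicate; inactive = neither replicate meets both conditions.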

Assay: MRP1 drug-resistance reversers in H69AR cells – cell-based, doxorubicin co-treatment, pilot screen (AID 601)
Conditions: H69AR cells + 2 uM doxorubicin, CellTiter-Glo, 72 h; at 10 µM; stronger effect = higher value

**Q.** For `FC(F)(F)c1cccc(N2CCN(c3nnnn3-c3ccccc3)CC2)c1`, which differential viability (reversal) is on record?
**A.** The differential viability (reversal) was 0.31% (inactive).

**Q.** For `COC(=O)c1cc2oc(C)cc2n1CC(=O)Nc1ccc(C)c(C)c1`, which differential viability (reversal) is on record?
**A.** The differential viability (reversal) was -3.33% (inactive).

**Q.** For `Cc1cc2oc(=O)cc(C)c2c(=O)o1`, which differential viability (reversal) is on record?
**A.** Its differential viability (reversal) is 11.2% (inactive).

**Q.** With `CC(Oc1ccc(Cl)cc1Cl)C(=O)Nc1ncccn1` (stereo unspecified) as the molecule, how does the differential viability (reversal) read?
**A.** Its differential viability (reversal) is 9.42% (inactive).

**Q.** With `CC(C(=O)NCCCN1CCOCC1)n1cccc1C(=O)c1ccccc1` (stereo unspecified) as the molecule, how does the differential viability (reversal) read?
**A.** The differential viability (reversal) was 5.71% (inactive).

**Q.** With `CC(C)(C)NCc1cc2ccccc2[nH]c1=O` as the molecule, how does the differential viability (reversal) read?
**A.** Its differential viability (reversal) is 9.9% (inactive).

**Q.** Which differential viability (reversal) does the source give for `Cc1ccc(-c2noc(-c3ccccc3C(=O)NCC3CCCO3)n2)cc1` (stereo unspecified) here?
**A.** Its differential viability (reversal) is 5.99% (inactive).

**Q.** Which differential viability (reversal) does the source give for `Cc1cc(Nc2ccc(C(=O)O)cc2)n2nc(C)nc2n1` here?
**A.** Its differential viability (reversal) is 9.93% (inactive).

**Q.** For `O=C(CSc1nnnn1C1CCCCC1)N1CCc2ccccc21`, which differential viability (reversal) is on record?
**A.** The differential viability (reversal) was -3.15% (inactive).

**Q.** Which differential viability (reversal) does the source give for `Cc1cc(C)c2c(n1)nn1c(N3CCN(c4cccc(Cl)c4)CC3)cc(C)nc21` here?
**A.** The differential viability (reversal) was 6.38% (inactive).

**Q.** For `CC(=O)NC(Cc1cc(C)ccc1C)C(=O)N1CCN(C(=O)Nc2ccc(C(C)=O)cc2)CC1` (stereo unspecified), which differential viability (reversal) is on record?
**A.** Its differential viability (reversal) is -5.32% (inactive).

**Q.** With `Cc1nnc(SCCn2c(N3CC(C)CC(C)C3)nc3c2c(=O)n(C)c(=O)n3C)s1` (stereo unspecified) as the molecule, how does the differential viability (reversal) read?
**A.** Its differential viability (reversal) is -2.37% (inactive).

**Q.** Which differential viability (reversal) does the source give for `CC(C)CCNC(=O)NC(=O)CN1C(=O)NC2(CCCCC2)C1=O` here?
**A.** Its differential viability (reversal) is -4.12% (inactive).

**Q.** For `COc1ccc(C(=O)Nc2cccc(-c3nc4ncccc4o3)c2C)cc1OC`, which differential viability (reversal) is on record?
**A.** Its differential viability (reversal) is 1.52% (inactive).

**Q.** Which differential viability (reversal) does the source give for `Cc1ccc(S(=O)(=O)NCC2CCC(C(=O)NCCCN3CCOCC3)CC2)cc1` (stereo unspecified) here?
**A.** The differential viability (reversal) was -8.07% (inactive).

**Q.** For `Cc1ccc(NC(=O)CSc2nnc(-c3ccncc3)n2C)cc1C`, which differential viability (reversal) is on record?
**A.** The differential viability (reversal) was 3.42% (inactive).
